Compound activity (PubChem)
Most compounds without a hit are left out; they make up all but 5.3% or so of the library.
JMJD2E inh: qHTS Assay for Inhibitors of Human Jumonji Domain Containing 2E (JMJD2E) | Lysine-specific demethylase 4E (Homo sapiens), B2RXH2 | JMJD2E catalytic domain, FDH-coupled NADH fluorescence (FDH is formaldehyde dehydrogenase) | Potency, µM (titrated, usually from 57.1 µM), for inactives: at the top dose activity change, negative = inhibition, usual class: inhibitors | hit rate 1.6% among 230,000 | AID 2147, 2009; active = well fitted inhibition curve with a large enough effect, not every such curve was filed as active; inconclusive = small, poorly fitted or top-dose-only effect, or another doubt; inactive = no such curve, though single readings can be large or run the other way;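 note: potency is the fitted concentration of half-maximal effect; 0% = wells with enzyme and -100% = buffer wells without enzyme; nearly all actives have a fitted effect of over 50% in size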
Target sequence (B2RXH2 1-337 limits assumed): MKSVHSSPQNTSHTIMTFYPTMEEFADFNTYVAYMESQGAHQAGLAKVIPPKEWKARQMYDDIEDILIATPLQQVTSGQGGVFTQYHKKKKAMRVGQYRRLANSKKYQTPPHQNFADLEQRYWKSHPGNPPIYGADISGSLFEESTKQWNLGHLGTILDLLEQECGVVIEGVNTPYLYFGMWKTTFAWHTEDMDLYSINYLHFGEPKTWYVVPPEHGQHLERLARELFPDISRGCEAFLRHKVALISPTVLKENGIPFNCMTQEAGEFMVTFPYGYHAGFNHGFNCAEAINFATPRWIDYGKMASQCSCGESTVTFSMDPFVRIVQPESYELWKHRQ
Tau fibril FP: qHTS for Inhibitors of Tau Fibril Formation, Fluorescence Polarization | Microtubule-associated protein tau (Homo sapiens), P10636 | hit rate 0.39% among 280,000 | Potency, µM (top dose mostly 57.7 µM), for the others: at the top dose activity, negative = inhibition, hits mostly inhibitors | K18 P301L tau heparin fibrillization, Alexa594 FP, 6 h; note: potency is the fitted concentration of half-maximal effect; nearly all actives have a fitted effect of over 55% in size
Target sequence (P10636 561-689 P618L limits assumed): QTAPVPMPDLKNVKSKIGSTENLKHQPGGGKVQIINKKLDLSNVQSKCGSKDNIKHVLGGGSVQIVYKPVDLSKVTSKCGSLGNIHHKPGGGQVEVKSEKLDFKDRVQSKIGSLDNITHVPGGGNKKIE
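Human tau K18 […] P301L fragment, 15 uM unlabeled plus 0.24 uM Alexa 594-labeled tau (final), with compound and 20 uM heparin in 100 mM sodium acetate pH 7; 6 hr at 37 C, then Alexa 594 FP read.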
Tau ThT inhib: qHTS for Inhibitors of Tau Fibril Formation, Thioflavin T Binding | Potency, µM (highest dose often 57.4 µM), for the others: at the top dose activity, negative = inhibition, most hits filed as inhibitors | hit rate 2.1% among 270,000 | AID 1460, 2008 | recombinant tau K18 P301L, heparin-induced fibrillization, ThT fluorescence; note: potency is the fitted concentration of half-maximal effect; nearly all actives have a fitted effect of over 55% in size
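Heparin-induced (20 uM) aggregation of recombinant human K18 P301L tau, 15 uM unlabeled with 0.24 uM labeled, pH 7 acetate buffer, 6 hr at 37 C with compound. Fibrils quantified by 30 uM ThT fluorescence after 1 hr ambient incubation.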
Tau fluor counter: Counterscreen qHTS for Inhibitors of Tau Fibril Formation, Fluorescence Polarization. Potency, µM (series often up to 57.7 µM), for the others: top-dose activity change, negative = decrease. hit rate 0.93% among 280,000. tau K18 P301L (four-repeat tau fragment) Alexa594 fluorescence, heparin fibrillization; note: potency is the fitted concentration of half-maximal effect; nearly all actives have a fitted effect of over 55% in size
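Human K18 P301L tau (15 uM unlabeled plus 0.24 uM Alexa 594-labeled, final) in 100 mM sodium acetate pH 7 was mixed with compound and 20 uM heparin and incubated 6 hr at 37 C.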
Sfp PPTase inh: qHTS Assay for Inhibitors of Bacillus subtilis Sfp phosphopantetheinyl transferase (PPTase). hit rate 3.5% among 310,000. 4'-phosphopantetheinyl transferase ffp (Bacillus subtilis), Q9F4F7. Biochemical Sfp PPTase activity, qHTS. Potency, µM, for the others: largest response in the series, negative = inhibition, hits mostly inhibitors. AID 1490, 2009;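 note: the enzyme is Sfp with the accession as filed and its product quenches rhodamine fluorescence; potency is the fitted concentration of half-maximal effect; 0% = enzyme reaction without inhibitor and -100% = no enzyme wells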
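Compounds were incubated with enzyme (final 15 nM) for 15 min at room temperature before substrate addition started the reaction. Fluorescence at 525 nm excitation, 598 nm emission was recorded immediately and after 30 minutes.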
Coupling enz: qHTS Assay for Inhibitors of Fructose-1,6-bisphosphate Aldolase from Giardia Lamblia: Coupling assay counterscreen. coupling enzyme system counterscreen, AmpLite Red fluorescence. activity change, negative = inhibition, % at 58.2 µM, hits read low. hit rate 0.67% among 290,000; in the data active = activity change below about -30%
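Compounds tested against the coupling enzymes alone at 57.5 uM final; readout was AmpLite Red fluorescence (525/598 nm) after 20 min at RT.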
An asterisk follows results filed as active; ? = inconclusive; nt = not tested or not shown; ! = not confirmed by another sample; [ ] = remark or other dose. Unless noted, calls come from the whole dose curve; as a rule, active = well fitted curve in the direction sought with a large enough effect; inconclusive = small, poorly fitted or top-dose-only effect, or another doubt; inactive = no such curve, though single readings can be large; an effect the other way counts as inactive or inconclusive. Unless noted, % is set by controls: 0 for no effect and ±100 for the full control effect.

SMILES	JMJD2E inh	Tau fibril FP	Tau ThT inhib	Tau fluor counter	Sfp PPTase inh	Coupling enz
COc1cccc(CNC(=O)CCC2CCCN(C(=O)c3ccc(OC)o3)C2)c1 (stereo unspecified)	1.0%	4.7%	-11.1%	-3.8%	50.1µM*	0.7
CCSc1nc2c(c(=O)[nH]c(=O)n2C)n1C/C=C(/C)Cl	1.5%	-6.8%	-11.9%	-4.2%	-18.3%	3.9
Cc1cccc(C2=N[C@@H](Cc3ccccc3)CO2)c1	nt	-0.4%[126 µM]	-18.6%[126 µM]	-19.7%[126 µM]	-10.4%	1.2
O=C(C[n+]1ccc2ccccc2c1)c1cccc2ccccc12	-20.8%	-0.2%	-7.5%	-8.8%	-12.6%	-0.3
COc1cc(NC(=S)NCCCN2CCOCC2)c(OC)cc1Cl	9.5%	0.0%	2.8%	-1.9%	13.3%	2.5
CCOC(=O)C1=C(C(C)=O)C(c2cccnc2)C(C#N)=C(N)O1 (stereo unspecified)	?	-8.6%	-14.5%	0.6%	-17.3%	-33.7*
CCOc1ccc2[nH]c(=O)c(CN(Cc3ccco3)Cc3nnnn3Cc3ccccc3)cc2c1	?	-6.6%	?	-18.3%	2.0%	3.4
COc1cc2c(cc1OC)-c1cc3cc(OC)c(OC)cc3c(=O)n1CC2	?	7.0%	?	-27.0%	16.4%	-0.3
CCC(=O)Nc1nc(C)c(-c2csc(Nc3ccc(S(=O)(=O)Nc4cc(C)on4)cc3)n2)s1	?	12.3%	-15.9%	-20.9%	-17.1%	-1.5
CC1CC(=O)N(CC(=O)Nc2ccc(F)cc2F)c2ccccc2S1 (stereo unspecified)	nt	-3.0%	-3.7%	-6.8%	nt	nt
Cn1c(-c2nc(-c3ccccc3)cs2)nc2ccccc21	?	0.5%	-9.7%	-4.3%	44.7µM*	-1.2
COc1ccc(OC)c(N2C(=O)C(Cl)=C(N3CCCCC3)C2=O)c1	6.2%	15.8µM*	12.6µM*	?	5.3%	0.6
CC(=O)N1N=C(c2ccc(C)o2)CC1c1cccc(F)c1 (stereo unspecified)	?	5.9%	-5.2%	1.7%	39.8µM*	0.5
O=C(NCc1ccco1)c1cnn2c(C(F)(F)F)cc(-c3cccs3)nc12	?	?	?	-18.9%	31.6µM*	3.6
COc1ccc(CCNC(=O)CCc2c(C)c3cc4c(C)c(C)oc4cc3oc2=O)cc1OC	nt	8.5%	?	4.9%	nt	nt
CCn1c(=O)c([N+](=O)[O-])c(NCCN(C)C)c2ccccc21	-0.7%	-2.2%	-11.6%	-10.0%	3.55µM*	-0.4
CC(N1CCOC1=O)S(=O)(=O)c1ccccc1 (stereo unspecified)	?	-3.8%	-0.7%	-4.1%	63.1µM*	0.4
COc1ccc2[nH]cc(CCNc3nc(-c4ccc(N(C)C)cc4)nc4ccccc34)c2c1	nt	nt	nt	nt	17.8µM*	-5.7
Cc1cccc(N2CCN(c3ccc(C(=O)O)cc3NC(=O)c3cccc(Cl)c3)CC2C)c1 (stereo unspecified)	nt	-14.5%	?	-12.1%	nt	nt
Cn1c(SCC(=O)c2ccccc2)nnc1C1CC1	-10.6%	-7.0%	-15.8%	-4.3%	56.2µM*	1.4
COC(=O)c1ccc(NC(=O)CC2C(=O)N(c3ccccc3)C(=O)N2Cc2ccc(F)cc2)cc1 (stereo unspecified)	nt	-10.4%	-4.5%	-29.4%	nt	nt
Cc1cc(C)n2c(Nc3ccc4c(c3)OCCO4)c(-c3ccco3)nc2n1	5.2%	4.7%	?	-25.2%	-17.3%	-0.3
COc1cc(C2C3=C(CC(c4ccco4)CC3=O)Nc3ccccc3N2C(C)=O)cc(OC)c1OC (stereo unspecified)	?	4.0%	-13.2%	-2.1%	17.8µM*	-9.9
O=C(NNc1c2ccccc2nc2ccccc12)c1ccc(O)cc1O	?	7.6%	2.24µM*	12.6µM*[quencher]	-13.6%	-1.3
COC(=O)C1=C[C@@H](C(=O)OC)[C@@H]2C3=C(C(=O)[C@@]2(C)NC(=O)c2ccccc2)[C@H](C)[C@@H]2C(=O)N(Cc4ccccc4)C(=O)[C@@H]2[C@@H]3C1	nt	nt	nt	nt	6.6%	2.2
SMILES	JMJD2E inh	Tau fibril FP	Tau ThT inhib	Tau fluor counter	Sfp PPTase inh	Coupling enz
CC1C(=O)C(=O)C=CN1C (stereo unspecified)	nt	nt	nt	nt	44.7µM*	nt
COCCNc1nc(-c2ccccc2Cl)nc2ccccc12	nt	nt	nt	nt	14.2%	3.0
O=c1c(-c2cc(-c3ccc(F)cc3)nc3c2COc2ccc(Cl)cc2-3)coc2ccc(F)cc12	nt	-7.3%	0.1%	-4.1%	nt	nt
COc1ccc(Cn2c(CCC(=O)NCc3ccc(Cl)cc3)nc3cccnc32)cc1	nt	-9.2%	?	-19.7%	nt	nt
CCC(C)n1ncn(-c2ccc(N3CCN(c4ccc(OCC5COC(Cn6cncn6)(c6ccc(Cl)cc6Cl)O5)cc4)CC3)cc2)c1=O (stereo unspecified)	-4.9%	-6.6%	1.41µM*	?	3.1%	-0.8
N#Cc1ccc(NC(=O)Nc2ccc(Cl)cc2)cc1	-1.9%	?	?	?	-10.0%	-5.6
CCOc1ccccc1/C=N/NC(=O)c1cccc(S(=O)(=O)N(CC)CC)c1	?	-1.8%	-9.7%	-19.2%	16.5%	-37.5*
Cc1ccc(Cl)cc1NC(=O)C[n+]1ccc(Cc2ccc([N+](=O)[O-])cc2)cc1	-8.1%	-3.3%	?	-20.9%	44.7µM*	-44.4*
Cc1cccc(Cn2c(=O)n(Cc3ccccc3)c(=O)c3c2c2cc(C)ccc2n3C)c1	nt	-2.0%	15.3%	6.3%	nt	nt
CC[C@H](C)[C@H](NC(=O)[C@H](Cc1ccc(O)cc1)NC(=O)[C@H](Cc1cnc[nH]1)NC(=O)[C@H](CCCNC(=N)N)NC(=O)[C@H](CC(C)C)NC(=O)[C@H](C)NC(=O)[C@H](CO)NC(=O)[C@H](Cc1ccc(O)cc1)NC(=O)[C@H](Cc1ccc(O)cc1)NC(=O)[C@H](CCCNC(=N)N)NC(=O)[C@H](C)NC(=O)[C@H](CCSC)NC(=O)[C@H](CC(=O)O)NC(=O)[C@H](CCC(=O)O)NC(=O)[C@H](C)NC(=O)[C@@H]1CCCN1C(=O)[C@H](C)NC(=O)[C@H](CC(=O)O)NC(=O)[C@H](CCC(=O)O)NC(=O)CNC(=O)[C@@H]1CCCN1C(=O)[C@H](CC(N)=O)NC(=O)[C@H](CC(=O)O)NC(=O)[C@@H]1CCCN1C(=O)[C@H](CCCCN)NC(=O)[C@H](CO)NC(=O)[C@@H]1CCCN1C(=O)[C@@H](N)Cc1ccc(O)cc1)C(=O)N[C@@H](CC(N)=O)C(=O)N[C@@H](CC(C)C)C(=O)N[C@@H](CC(C)C)C(=O)N[C@H](C(=O)N[C@@H](CCCNC(=N)N)C(=O)N1CCC[C@H]1C(=O)N[C@@H](CCCNC(=N)N)C(=O)N[C@@H](Cc1ccc(O)cc1)C(N)=O)[C@@H](C)O	nt	nt	nt	nt	-20.5%	-0.3
COc1ccc(CNc2nc(=S)[nH]c3cc(OC)c(OC)cc23)cc1	nt	nt	nt	nt	-14.5%	-1.4
COc1ccc(NCc2ccccc2[N+](=O)[O-])cc1OC	?	1.1%	?	-30.0%	-5.1%	-40.2*
Cc1cc([N+](=O)[O-])nn1CC(=O)N/N=C/c1ccc(O)cc1O	12.6µM*	-4.2%	nt	-1.3%	29.5%	1.7
O=C(CCN1C(=O)/C(=C/c2ccco2)SC1=S)Nc1ccc(O)cc1C(=O)O	nt	nt	nt	nt	-18.0%	0.5
Cc1ccc(C2/C(=C(/O)c3ccc(Br)cc3)C(=O)C(=O)N2Cc2ccco2)o1 (stereo unspecified)	-7.4%	-9.7%	-8.6%	1.9%	3.55µM*	-26.8
CCOC(=O)CSC1=NC(=O)/C(=C/c2ccc(OC)cc2)S1	5.6%	-14.2%	?	-5.1%	17.8µM*	4.5
Cc1ccc(C2=NN(C(=O)CCCC(=O)O)C(c3ccco3)C2)cc1 (stereo unspecified)	-6.8%	3.5%	-8.1%	-0.3%	44.7µM*	0.8
O=C1NC(=O)/C(=C\c2ccc(N3CCOCC3)o2)N1	-23.2%	?	?	?	17.8µM*	-5.4
